# This is a sample that favours compounds with a hit; in the whole collection about 3.1% have one here.
# pS6 MEF inh – Acumen qHTS Assay for Inhibitors of the mTORC1 Signaling Pathway in MEF (Tsc2-/-, p53-/-) Cells: Sytravon. Tsc2-/- p53-/- MEF, phospho-rpS6 immunofluorescence/PI, 24 h. Potency, µM (highest dose often 38.3 µM), for inactives: top-dose activity change, negative = inhibition, usual class: inhibitors. 44,000 compounds, 0.78% hits. AID 493208, 2011;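 note: potency is the fitted concentration of half-maximal effect; plate controls were DMSO for no effect and rapamycin for full effect; nearly all actives have a fitted effect of over 50% in size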
#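 Compounds act on Tsc2-/-, p53-/- fibroblasts carrying an empty vector for 24 h before fixation and dual staining for phospho-S6 and DNA (propidium iodide). Values are percentages of cells above a rapamycin-defined pS6/PI threshold.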
# p53null 32C tox – qHTS Screen for Compounds that Selectively Target Cancer Cells with p53 Mutations: Cytotoxicity of p53 Null Cells at the Permissive Temperature | H1299-neo p53 null cells, ATP luminescence, 24 h, 32C | Potency, µM (top dose mostly 46.1 µM), without a hit: top-dose activity change, negative = cytotoxicity, actives largely listed as cytotoxic | 55,000 compounds, 0.62% hits | AID 903, 2007;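 note: potency is the fitted concentration of half-maximal effect; 0% = DMSO only and -100% = full killing by 100 µM tamoxifen; nearly all actives have a fitted effect of over 55% in size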
#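 Cytotoxicity: H1299-neo (no p53), 32C, 24 h treatment. Concentrations up to 46 uM. Readout cellular ATP, luminescence. Normalization to DMSO basal and tamoxifen 100 uM maximal kill.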
# S16 F2sN tox – Cell viability qHTS assay in S16 Pmp22-F2sN cells; S16 Pmp22-F2sN Schwann cells viability, CellTiter-Glo, 24 h; Potency, µM (titrated, usually from 57.5 µM), for the others: top-dose activity change, negative = cytotoxicity, actives largely listed as cytotoxic; 43,000 compounds, 0.48% hits; AID 1508642, 2021; note: potency is the fitted concentration of half-maximal effect; % is set by controls: 0 for no effect and ±100 for the full control effect; nearly all actives have a fitted effect of over 65% in size
#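 Seed 500-1,000 S16 Pmp22-F2sN cells per well in phenol-red-free DMEM with 10% heat-inactivated FBS; pin-add 23 nL compound; incubate 24 h at 37C; add CellTiter-Glo, wait 15 min protected from light; read luminescence.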
# SKOV3 invasion – Primary qHTS assay for Inhibitors of ovarian cancer metastasis using an organotypic tumor microenvironment (TME) model. 46,000 compounds, 0.1% hits. Potency, µM (highest dose often 45.8 µM), inactives show at the highest dose activity change, negative = inhibition, hits mostly inhibitors. SKOV3ip1-GFP adhesion/invasion on 3D omental model, fluorescence. AID 1963576, 2024;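 note: potency is the fitted concentration of half-maximal effect; plate controls were DMSO wells for no effect and tomatine positive control wells for full effect; nearly all actives have a fitted effect of over 65% in size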
#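 Adhesion/invasion was scored as fixed GFP-labeled SKOV3ip1 cell counts (488/509 nm), normalized to DMSO and tomatine controls. Cancer cells in serum-free medium, with four compound doses (0.36-46 umol/L), sat 2 hr at RT then 16 hr at 37 C on a 48 hr fibroblast/mesothelial/ECM culture.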
# p53null 39C kill – qHTS Screen for Compounds that Selectively Target Cancer Cells with p53 Mutations: Cytotoxicity of p53 Null Cells at the Nonpermissive Temperature; H1299 p53-null (neo) cells, 39C, ATPlite viability, 24 h; Potency, µM (top dose mostly 46.1 µM), for inactives: at the top dose activity, negative = cell killing, hits mostly cytotoxic; 55,000 compounds, 0.97% hits;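 note: potency is the fitted concentration of half-maximal effect; 0% = DMSO only and -100% = full killing by 100 µM tamoxifen; nearly all actives have a fitted effect of over 50% in size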
#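 ATP-luminescence viability readout (ATPlite, 20 min RT) after 24 hr compound treatment at 39C of H1299-neo or H1299-p53A138V cells; titration up to 46 uM; normalized to DMSO and 100 uM tamoxifen; Hill-fit AC50.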
# PMP22 txn prim – Cell-based coincidence reporter assay to measure PMP22 gene transcription in S16 Pmp22-F2sN cells - Primary screen; S16 Pmp22-F2sN Schwann cells (luciferase reporters placed in the Pmp22 gene), FLuc/NLuc coincidence luminescence, 24 h; Potency, µM (titrated, usually from 57.5 µM), for inactives: at the top dose activity change, negative = inhibition, hits mostly inhibitors; 43,000 compounds, 2% hits; active = clear falling dose curves in both reporters; inconclusive = both reporters move, but less clearly or upward; inactive = either reporter flat; the % is the NLuc reporter signal; note: potency is the fitted concentration of half-maximal effect; % is set by controls: 0 for no effect and ±100 for the full control effect
#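 Luminescent read-out of sequential FLuc and NLuc signals from a reporter embedded in the Pmp22 3' UTR of S16 Schwann cells, taken after 24 h compound exposure at 37C; compounds reducing both signals score as inhibitors of expression.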
# NLuc saturating – Biochemical NLuc saturation counterscreen for small molecule modulators of PMP22 gene expression - Nano-Glo assay; shares compounds with PMP22 txn prim; Secreted NLuc enzyme (filtered S16 cell medium), Nano-Glo luminescence; Potency, µM (top dose mostly 57.5 µM), without a hit: at the highest dose activity change, negative = inhibition, actives largely listed as inhibitors; 690 compounds, 4% hits; AID 1508638, 2021; note: potency is the fitted concentration of half-maximal effect; % is set by controls: 0 for no effect and ±100 for the full control effect
# NLuc Km ctr – Biochemical coelenterazine-based NLuc counterscreen for small molecule modulators of PMP22 gene expression - Km assay. shares compounds with PMP22 txn prim. 690 compounds, 5% hits. secreted NLuc enzyme, coelenterazine luminescence, Km conditions. Potency, µM (series often up to 57.5 µM), inactives show top-dose activity change, negative = inhibition, most hits filed as inhibitors; note: potency is the fitted concentration of half-maximal effect; % is set by controls: 0 for no effect and ±100 for the full control effect
# FLuc counter – Biochemical FLuc counterscreen for small molecule modulators of PMP22 gene expression; AID 1508640, 2021; shares compounds with PMP22 txn prim; purified P. pyralis FLuc, luminescence, 10 min; Potency, µM (highest dose often 57.5 µM), inactives show top-dose activity, negative = inhibition, hits mostly inhibitors; 690 tested, under 10 active; note: % of control where 0% means no effect
# Target sequence (P08659 whole entry, looked up): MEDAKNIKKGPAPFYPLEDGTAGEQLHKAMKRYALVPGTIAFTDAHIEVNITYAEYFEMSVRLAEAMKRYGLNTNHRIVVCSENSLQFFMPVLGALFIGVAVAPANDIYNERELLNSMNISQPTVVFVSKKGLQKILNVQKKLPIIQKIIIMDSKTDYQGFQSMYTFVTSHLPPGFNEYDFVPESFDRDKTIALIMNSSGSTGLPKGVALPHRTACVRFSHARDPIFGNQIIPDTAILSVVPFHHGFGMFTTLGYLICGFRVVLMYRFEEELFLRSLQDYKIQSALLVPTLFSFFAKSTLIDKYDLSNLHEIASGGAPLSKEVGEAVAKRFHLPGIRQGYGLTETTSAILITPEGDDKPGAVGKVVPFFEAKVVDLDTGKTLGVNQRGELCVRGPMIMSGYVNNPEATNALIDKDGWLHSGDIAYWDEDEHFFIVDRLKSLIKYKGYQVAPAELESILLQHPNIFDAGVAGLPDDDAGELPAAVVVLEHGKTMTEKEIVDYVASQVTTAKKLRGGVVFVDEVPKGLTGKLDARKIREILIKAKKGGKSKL
# S16 viab conf – Cell viability qHTS assay in S16 Pmp22-F2sN cells - Confirmatory screen. shares compounds with PMP22 txn prim. S16 Schwann cells viability, CellTiter-Glo ATP luminescence, 24 h. Potency, µM (titrated, usually from 57.5 µM), inactives show at the top dose activity change, negative = viability loss, hits mostly cytotoxic. 690 compounds, 7% hits; note: potency is the fitted concentration of half-maximal effect; % is set by controls: 0 for no effect and ±100 for the full control effect
# PMP22 txn conf – Cell-based coincidence reporter assay to measure PMP22 gene transcription in S16 Pmp22-F2sN cells - Confirmatory screen | S16 Schwann cells Pmp22-F2sN, dual luciferase, 24 h | 690 compounds, 22% hits | Potency, µM (highest dose often 57.5 µM), for the others: at the highest dose activity change, negative = inhibition, actives largely listed as inhibitors | shares compounds with PMP22 txn prim | AID 1508646, 2021; active = clear falling dose curves in both reporters; inconclusive = both reporters move, but less clearly or upward; inactive = either reporter flat; the % is the FLuc reporter signal; note: potency is the fitted concentration of half-maximal effect
# PMP22 prot conf – Cell-based HiBiT reporter assay to measure PMP22 protein expression in S16 Pmp22-HiBiT cells - Confirmatory screen; 95 tested, under 10 active; Potency, µM (series often up to 27.9 µM), for inactives: top-dose activity change, negative = inhibition, most hits filed as inhibitors; S16 Schwann cells Pmp22-HiBiT, luminescence, 48 h; shares compounds with PMP22 txn prim; AID 1508647, 2021
# Target sequence (P25094 whole entry, looked up): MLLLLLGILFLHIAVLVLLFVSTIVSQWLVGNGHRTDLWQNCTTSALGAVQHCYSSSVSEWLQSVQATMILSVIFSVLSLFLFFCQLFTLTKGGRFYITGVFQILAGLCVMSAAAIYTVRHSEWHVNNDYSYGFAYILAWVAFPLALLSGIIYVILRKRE
# The depositor's hits bear a star; i = inactive; ? = inconclusive; . = no result given; [ ] = another dose, or the depositor's remark. Unless noted, calls come from the whole dose curve; as a rule, active = well fitted curve in the direction sought with a large enough effect; inconclusive = small, poorly fitted or top-dose-only effect, or another doubt; inactive = no such curve, though single readings can be large; an effect the other way counts as inactive or inconclusive.
SMILES,pS6 MEF inh,p53null 32C tox,S16 F2sN tox,SKOV3 invasion,p53null 39C kill,PMP22 txn prim,NLuc saturating,NLuc Km ctr,FLuc counter,S16 viab conf,PMP22 txn conf,others
Cc1ccc(/C=C/c2onc(C)c2S(=O)(=O)N2CCC(C(=O)Nc3cc(C)ccc3C)CC2)cc1,5%,0%,?,i,-8%,-19%,.,.,.,.,.,
CCN(CC)CCCNC(=O)CSc1c2c(nc3cc(Cl)ccc13)CCCC2,?,37%,?,?,13µM*,6.7µM*,-3%,-1%,3%,?,10µM*,PMP22 prot conf=66%
O=S(=O)(c1ccc(-c2csc(=Nc3ccc(OC(F)(F)Cl)cc3)n2CCCO)cc1)N1CCCC1,?,-5%[9.22 µM],?,?,22%,15µM*,0%,-2%,-10%,22µM*,19µM*,
COc1ccc(NC(=O)c2ccc3c(SCC(=O)O)c4c(nc3c2)CCCC4)cc1OC,0%,-16%,?,-15%,-10%,-67%,.,.,.,.,.,
CC(=O)N1CCN(c2ccc(OCc3nn(C)c(C)c3-c3cccc4c(CCCOc5cccc6ccccc56)c(C(=O)O)n(Cc5cccnc5)c34)cc2)CC1,.,.,.,-19%,.,.,.,.,.,.,.,
C[C@@H](Cc1cc2c(c(C(N)=O)c1)N(CCCO)CC2)NCCOc1ccccc1OCC(F)(F)F,.,.,.,-2%,.,.,.,.,.,.,.,
CCOCCCn1c(=N)c(C(=O)NC(C)c2ccccc2)cc2c(=O)n3cccc(C)c3nc21 (configuration not stated),?,11%,?,25%,-3%,15µM*,-13%,8%,-1%,-2%,?,
COc1cccc(-c2noc(-c3cc4ccccc4oc3=O)n2)c1OC,-2%,-29%,10%,-2%,-7%,-2%,.,.,.,.,.,
COc1ccccc1Nc1nn2c(=O)c3ccc(C(=O)NCCC4=CCCCC4)cc3nc2s1,?,?,?,13%,4µM*,3µM*,?,?,?,6.9µM*,5.8µM*,
COc1ccc(CC(=O)Nc2sc3c(c2C(=O)Nc2cccc(C)c2)CCCCC3)cc1,9.3µM*,-13%,25µM*,-1%,?,10µM*,-15%,6%,-13%,?,?,
CCc1ccccc1NC(=O)CSc1ncc(S(=O)(=O)c2ccc(C(C)C)cc2)c(N)n1,0%,25%,-2%,i,12%,18µM*,?,1%,5%,21%,?,
COc1c(Cl)cc2c([nH]c3cnccc32)c1NC(=O)c1cccnc1C,.,.,.,-1%,.,.,.,.,.,.,.,
O=C(Nc1ccc(F)cc1Cl)C1CCN(c2ncnc3c2nc2n3CCCCC2)CC1,-3%,0%,-25%,2%,-1%,17µM*,-19%,8%,-14%,-3%,?,
COc1cc2nccc(Oc3ccc(NC(=O)C4(C(=O)Nc5ccc(F)cc5)CC4)cc3)c2cc1OC,.,.,.,-6%,.,.,.,.,.,.,.,
CCOc1ccc(S(=O)(=O)NCC(c2ccco2)S(=O)(=O)c2cccs2)cc1 (configuration not stated),1%,1%,?,-1%,20%,?,.,.,.,.,.,
CCN(C(=O)CSc1nc(-c2ccccc2)no1)c1cccc(C)c1,6%,16%,-8%,-22%,19%,13µM*,19µM*,4.8µM*,-13%,?,35%,
CCc1ccccc1NC(=O)Cn1c(=O)n(Cc2ccc3c(c2)OCO3)c(=O)c2ccc(C(=O)NC3CCCCC3)cc21,0%,1%,12%,-11%,31%,12µM*,1%,5%,4%,-29%,11µM*,
COc1ccc(C(=O)Nc2nnc(C)s2)cc1,-5%,10µM*,28%,-6%,?,2%,.,.,.,.,.,

# Screening results: PubChem, National Center for Advancing Translational Sciences (NCATS)
